TDP1 cell CPT = qHTS for Inhibitors of human tyrosyl-DNA phosphodiesterase 1 (TDP1): qHTS in cells in presence of CPT | Potency, µM (titrated, usually from 46.2 µM), without a hit: at the highest dose activity change, negative = growth inhibition, usual class: inhibitors | chicken DT40 Tdp1-/-;hTDP1 cells + 20 nM CPT, ATP luminescence, 48 h | actives 12% (n = 420,000); note: potency is the fitted concentration of half-maximal effect; nearly all actives have a fitted effect of over 55% in size
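Cell growth measured by CellTiter-Glo luminescence after a minimum 48 h, 37 C compound exposure with 20 nM CPT in Tdp1-knockout DT40 cells stably expressing hTDP1, seeded 400/well; qHTS titration format.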
HT1080NT lethal = qHTS for induction of synthetic lethality in tumor cells producing 2HG: qHTS for the HT-1080-NT fibrosarcoma cell line. AID 686970, 2013. HT-1080-NT fibrosarcoma viability, CellTiter-Glo ATP luminescence, 48 h. actives 1.6% (n = 360,000). Potency, µM (titrated, usually from 46.1 µM), without a hit: at the highest dose activity, negative = less viability, most hits filed as cytotoxic;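 note: NT is the 2HG producing partner of a matched IDH1 knockdown line; potency is the fitted concentration of half-maximal effect; 0% = DMSO-treated cells and -100% = media-only wells without cells; nearly all actives have a fitted effect of over 55% in size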
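Compounds were tested in concentration-response format on HT-1080-NT cells for 48 hours at 37 degrees C. Cell viability came from CellTiter-Glo luminescence; curves were classified by r2, response magnitude and activity.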
IL-1B inflam inh = qHTS for Inhibitors of Inflammasome Signaling: IL-1-beta AlphaLISA Primary Screen; activity change, % at 57.5 µM; actives 4.7% (n = 360,000); THP-1 LPS/ATP IL-1B secretion, AlphaLISA, 16 h; active compounds read low; AID 743279, 2014; in the data active = activity change below about -50%; inconclusive = mostly about -30% to -49%
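THP-1 cells pretreated 1 hr with compounds (up to 57.5 uM final), then stimulated with LPS (250 ng/mL final) plus ATP (1.25 mM final); secreted IL-1B measured by AlphaLISA after 16 hr, decreased signal indicating inhibition.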
HT1080 IDH1KD tx = qHTS for induction of synthetic lethality in tumor cells producing 2HG: qHTS for the HT-1080-IDH1KD cell line. Potency, µM (titrated, usually from 46.1 µM), without a hit: at the top dose activity, negative = toxicity, hits mostly cytotoxic. actives 2% (n = 360,000). HT-1080 IDH1 knockdown viability, ATP luminescence, 48 h;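 note: potency is the fitted concentration of half-maximal effect; 0% = DMSO wells and -100% = cell-free medium wells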
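% activity derives from luminescence (CellTiter-Glo), normalised to DMSO and no-cell wells. HT-1080-IDH1KD cells, 750/well, had 48 h compound exposure at 37 °C.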
DT40 TDP1 no CPT = qHTS for Inhibitors of human tyrosyl-DNA phosphodiesterase 1 (TDP1): qHTS in cells in absence of CPT | DT40 Tdp1-/- hTDP1 cells, no CPT, ATP luminescence, 48 h | actives 15% (n = 420,000) | Potency, µM (top dose mostly 46.2 µM), inactives show at the highest dose activity change, negative = growth inhibition, actives largely listed as inhibitors; note: potency is the fitted concentration of half-maximal effect; nearly all actives have a fitted effect of over 55% in size
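Readout: luminescence from CellTiter-Glo after 30 min in the dark at RT. Cells: DT40 Tdp1-/- with stable hTDP1, 400/well. Exposure: compounds alone, ≥48 hr, 37 °C.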
12-LOX inh = Primary qHTS assay for inhibitors of human arachidonate 12S-lipoxygenase (ALOX12): Round 2. Polyunsaturated fatty acid lipoxygenase ALOX12 (Homo sapiens), P18054. purified 12hLO, xylenol orange hydroperoxide absorbance. Potency, µM (top dose mostly 108 µM), for inactives: top-dose activity change, negative = inhibition, hits mostly inhibitors. actives 1.1% (n = 580,000). AID 1671190, 2021; note: potency is the fitted concentration of half-maximal effect
Target sequence (P18054 whole entry, looked up): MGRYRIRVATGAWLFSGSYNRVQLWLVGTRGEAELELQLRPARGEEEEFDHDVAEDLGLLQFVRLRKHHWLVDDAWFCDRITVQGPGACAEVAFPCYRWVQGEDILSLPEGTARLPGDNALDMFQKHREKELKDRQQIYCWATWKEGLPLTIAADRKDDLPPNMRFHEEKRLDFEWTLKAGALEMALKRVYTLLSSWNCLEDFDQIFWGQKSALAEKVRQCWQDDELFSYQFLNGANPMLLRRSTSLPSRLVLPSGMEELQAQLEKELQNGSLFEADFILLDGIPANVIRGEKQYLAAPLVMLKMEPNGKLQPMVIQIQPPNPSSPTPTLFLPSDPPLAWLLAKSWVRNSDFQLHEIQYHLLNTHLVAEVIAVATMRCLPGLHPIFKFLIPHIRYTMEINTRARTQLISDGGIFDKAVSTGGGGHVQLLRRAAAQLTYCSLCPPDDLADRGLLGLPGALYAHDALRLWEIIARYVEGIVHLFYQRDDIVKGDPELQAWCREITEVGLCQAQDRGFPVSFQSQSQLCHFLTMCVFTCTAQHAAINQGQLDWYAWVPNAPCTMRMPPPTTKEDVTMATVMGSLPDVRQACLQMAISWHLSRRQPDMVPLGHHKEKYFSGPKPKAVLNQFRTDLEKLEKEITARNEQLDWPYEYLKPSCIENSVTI
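Purified human 12hLO (150 nM final) in 25 mM Hepes, 0.01% Triton X-100, pH 7.0 was preincubated 15 min at room temperature with compound. Then 40 uM arachidonic acid was added, 30 min. Hydroperoxide was read by Fe-XO absorbance ratio 573/405 nm.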
An asterisk follows results filed as active; [ ] = another dose, or the depositor's remark. The sample as a whole holds a higher share of hits than the screen did. Unless noted, calls come from the whole dose curve; as a rule, active = well fitted curve in the direction sought with a large enough effect; inconclusive = small, poorly fitted or top-dose-only effect, or another doubt; inactive = no such curve, though single readings can be large; an effect the other way counts as inactive or inconclusive. Unless noted, % is set by controls: 0 for no effect and ±100 for the full control effect.

`CN1CCN(C2Cc3ccccc3Sc3cc(C(F)(F)F)ccc32)CC1` (stereo not drawn) gave TDP1 cell CPT inconclusive, HT1080NT lethal 16µM*, IL-1B inflam inh -98*, HT1080 IDH1KD tx 21µM*, DT40 TDP1 no CPT 16µM* and 12-LOX inh inconclusive.
`CSc1ccc(/C=C(\C#N)C(=O)Nc2ccc(C)cc2)cc1` gave 12-LOX inh -18%.
For CC(c1ccc(F)cc1)N1CCN(c2oc(C3CC3)nc2C#N)CC1 (stereo not drawn) the results were 12-LOX inh -1%.
Screening O=C(NC[C@H]1O[C@H](Cc2cc(COc3ccccc3)on2)CC[C@@H]1O)Nc1ccc(F)cc1 returned 12-LOX inh -18%.
Cc1nn(C)c(C)c1S(=O)(=O)N1CCCC(C(=O)N2CCN(c3ccccc3)CC2)C1 (stereo not drawn) was read as TDP1 cell CPT 16µM*, HT1080NT lethal -1%, IL-1B inflam inh 16, HT1080 IDH1KD tx 2%, DT40 TDP1 no CPT 23µM* and 12-LOX inh -2%.
Screening O=C(NC1CCCC1)N1c2ccccc2CC1c1nc(C2CC2)no1 (stereo not drawn) returned 12-LOX inh 6%.
For C=CCNC(=S)NNC(=O)c1ccc(OCC(C)C)cc1 the results were TDP1 cell CPT inconclusive, HT1080NT lethal inconclusive, IL-1B inflam inh -15, HT1080 IDH1KD tx -25%, DT40 TDP1 no CPT inconclusive and 12-LOX inh 14%.
CCCCC1=CC2=CC(=O)C(C)(OC(=O)CC)C(=O)C2=CN1CCCCO (stereo not drawn) was read as TDP1 cell CPT 16%, HT1080NT lethal 6%, IL-1B inflam inh 9, HT1080 IDH1KD tx 7%, DT40 TDP1 no CPT -4% and 12-LOX inh -17%.
COc1ccc2cc(C(=O)NCc3ccco3)c(=O)oc2c1 was read as TDP1 cell CPT -20%, HT1080NT lethal -11%, IL-1B inflam inh -5, HT1080 IDH1KD tx -11%, DT40 TDP1 no CPT -6% and 12-LOX inh -7%.
For N#C/C(=C\c1ccc(O)c(O)c1)S(=O)(=O)c1ccccc1 the results were TDP1 cell CPT -8%, HT1080NT lethal -2%, IL-1B inflam inh 22, HT1080 IDH1KD tx -15%, DT40 TDP1 no CPT -20% and 12-LOX inh 3.2µM*.
NC(=O)c1ccc(Cn2c(C(=O)c3cc(Cl)c(N)c(Cl)c3)c3ccccc3[n+]2[O-])cc1 was read as TDP1 cell CPT inconclusive, HT1080NT lethal 16µM*, IL-1B inflam inh 29, HT1080 IDH1KD tx 12µM*, DT40 TDP1 no CPT inconclusive and 12-LOX inh 18µM*.
Screening Cc1ccc(C2Cn3nnc(C(=O)N4CCC(C(=O)NCc5cccs5)CC4)c3CO2)cc1 (stereo not drawn) returned 12-LOX inh 11%.
For Cc1ccc(CCNC(=O)C2CCCN(c3nnc(C)c4c(C)n(-c5ccccc5)nc34)C2)cc1 (stereo not drawn) the results were TDP1 cell CPT 23µM*, DT40 TDP1 no CPT inconclusive and 12-LOX inh -14%.
Screening CCCN(CC(=O)Nc1ccc(-c2ccccc2)cc1)Cc1nnc(-c2ccco2)o1 returned 12-LOX inh 29%.
`O=C(NCc1ccccc1)c1csc(-c2cccnc2)n1` gave TDP1 cell CPT inconclusive, HT1080NT lethal -13%, IL-1B inflam inh inconclusive, HT1080 IDH1KD tx -13%, DT40 TDP1 no CPT 5.8µM* and 12-LOX inh 33%.
Screening COc1ccc(C2c3ccc4ccccc4c3Oc3ncn(CCCO)c(=N)c32)cc1OC (stereo not drawn) returned TDP1 cell CPT inconclusive, HT1080NT lethal 7.3µM*, IL-1B inflam inh -55*, HT1080 IDH1KD tx 5.2µM*, DT40 TDP1 no CPT 21µM* and 12-LOX inh -4%.
`CC1(C)Cc2nc3sc4c(OCc5ccccc5)ncnc4c3cc2CO1` gave TDP1 cell CPT inconclusive, HT1080NT lethal 10%, IL-1B inflam inh 55, HT1080 IDH1KD tx 3%, DT40 TDP1 no CPT 18µM* and 12-LOX inh -21%.
CC1(CCCCc2ccccc2)COc2ccc(C(=O)NCCN3CCOCC3)cc2N1 (stereo not drawn) was read as 12-LOX inh 100µM*.
`Cc1cc(C)cc(NC(=O)CSCc2cc(=O)c3ccccc3[nH]2)c1` gave 12-LOX inh -4%.
`C=C(C)COc1ccc(-c2n[nH]c(C)c2-c2ccc(OC)cc2)c(O)c1` gave TDP1 cell CPT inconclusive, HT1080NT lethal 21µM*, IL-1B inflam inh -51*, HT1080 IDH1KD tx 18µM*, DT40 TDP1 no CPT inconclusive and 12-LOX inh inconclusive.
`O=C(Nc1cccc(F)c1)N1CCc2c(c3ccccc3n2CC2CC2)C1` gave 12-LOX inh 226%.
`O=C(NCc1ccc(Cl)cc1)c1ccc2c(c1)N(Cc1ccccc1F)C(=O)c1ccccc1S2=O` (stereo not drawn) gave TDP1 cell CPT inconclusive, DT40 TDP1 no CPT inconclusive and 12-LOX inh -9%.
For O=C(Nc1ccccc1)c1ccc(NC2CCCCC2)c(S(=O)(=O)N2CCOCC2)c1 the results were TDP1 cell CPT inconclusive, HT1080NT lethal -2%, IL-1B inflam inh -52*, HT1080 IDH1KD tx -12%, DT40 TDP1 no CPT inconclusive and 12-LOX inh 6%.
For O=C(NCC1CCCO1)c1cc2c([nH]c3ccccc32)c(-c2cccc(Br)c2)n1 (stereo not drawn) the results were TDP1 cell CPT 2.6µM*, HT1080NT lethal -14%, IL-1B inflam inh inconclusive, HT1080 IDH1KD tx -13%, DT40 TDP1 no CPT 2.9µM* and 12-LOX inh 24%.
CCc1ccc(CCC(=O)N2CCCC2)cc1 was read as 12-LOX inh -1%.
For O=C(Nc1ccc2oc(-c3ccccc3Cl)nc2c1)c1ncn[nH]1 the results were TDP1 cell CPT -8%, HT1080NT lethal 1%, IL-1B inflam inh -1, HT1080 IDH1KD tx -2%, DT40 TDP1 no CPT 1% and 12-LOX inh inconclusive.

Source: PubChem BioAssay (National Center for Advancing Translational Sciences (NCATS))
